Results on 13 molecules are retold here after PubChem BioAssay (Tox21).

Experiment [1] in a line: qHTS assay to identify small molecule antagonists of the glucocorticoid receptor (GR) signaling pathway - cell viability counter screen (AID 720693). Note: nearly all actives have a fitted effect of over 55% in size. Note: potency is the fitted concentration of half-maximal effect.
Experiment [2] in a line: qHTS assay for identifying genotoxic compounds that show differential cytotoxicity against isogenic chicken DT40 cell lines with known DNA damage response pathways - wild type cell line (AID 743012). Note: nearly all actives have a fitted effect of over 60% in size. Note: potency is the fitted concentration of half-maximal effect. In a few lines: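 Viability by ATP luminescence (CellTiter-Glo, 30 min RT) after 40 h compound treatment at 37 C/5% CO2, using 300 parental DNA repair-proficient DT40 cells per well.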
In general terms: Quantitative high-throughput screening tests each substance at several concentrations.

A short description of experiment [3]: qHTS assay for identifying genotoxic compounds that show differential cytotoxicity against isogenic chicken DT40 cell lines with known DNA damage response pathways - Rev3 mutant cell line (AID 743014). Note: nearly all actives have a fitted effect of over 55% in size. Note: potency is the fitted concentration of half-maximal effect.
Experiment [4] can be described thus: qHTS assay for identifying genotoxic compounds that show differential cytotoxicity against isogenic chicken DT40 cell lines with known DNA damage response pathways - Rad54/Ku70 mutant cell line (AID 743015). Note: nearly all actives have a fitted effect of over 60% in size. Note: potency is the fitted concentration of half-maximal effect.
The nature of experiment [5]: qHTS assay to identify small molecule antagonists of the androgen receptor (AR) signaling pathway - cell viability counter screen (AID 743033; note: nearly all actives have a fitted effect of over 45% in size; note: potency is the fitted concentration of half-maximal effect).
Experiment [6] in a line: qHTS assay to identify small molecule antagonists of the androgen receptor (AR) signaling pathway using the MDA cell line - cell viability counter screen (AID 743041; note: nearly all actives have a fitted effect of over 45% in size; note: potency is the fitted concentration of half-maximal effect). In a few lines: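 Viability read by CellTiter-Fluor fluorescence in the same wells as the antagonist screen, added after 15.5 h of a 16 h, 37C exposure. Human breast carcinoma MDA-kb2 AR-luc cells, compounds co-dosed with agonist R1881.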

Experiment [7] is described as follows: qHTS assay to identify small molecule antagonists of the thyroid receptor (TR) signaling pathway - cell viability counter screen (AID 743064). Note: nearly all actives have a fitted effect of over 50% in size. Note: potency is the fitted concentration of half-maximal effect. In a few lines: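 GH3.TRE-Luc rat pituitary cells carrying a TRE-luciferase reporter were treated with compound plus 1 nM T3 (final) for 23.5 h at 37 °C. Viability was then read in the same wells by CellTiter-Fluor fluorescence after a further 30 min.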

Experiment [8] deals with Estrogen receptor (Homo sapiens) (UniProt P03372). As to the kind of experiment: qHTS assay to identify small molecule antagonists of the estrogen receptor alpha (ER-alpha) signaling pathway (AID 743069; active = well fitted curve in the direction sought with a large enough effect in the signal ratio in the repeat runs, not every such curve was filed as active; inconclusive = weak or mixed curves, or effect the other way; inactive = no such curve, though single readings can be large or run the other way; the % refers to the signal ratio; note: potency is the fitted concentration of half-maximal effect). In a few lines:
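Antagonist mode: compounds in DMSO were co-added with 17beta-estradiol to ER-alpha-bla HEK293 cells (2% charcoal-stripped serum) and left 18 h at 37C. Reporter inhibition was measured as FRET fluorescence after 2 h LiveBLAzer substrate at room temperature.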

Experiment [9] in a line: qHTS assay to identify small molecule antagonists of the estrogen receptor alpha (ER-alpha) signaling pathway - cell viability counter screen (AID 743074; calls by dose curve;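 note: HEK293 cells carrying ER-alpha-UAS-bla reporter stimulated with 17beta-estradiol; nearly all actives have a fitted effect of over 45% in size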; note: potency is the fitted concentration of half-maximal effect).
The target of experiment [10] is Estrogen receptor (Homo sapiens) (UniProt P03372). In words: qHTS assay to identify small molecule agonists of the estrogen receptor alpha (ER-alpha) signaling pathway (AID 743075; calls by dose curve;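 note: HEK293 GripTite cells with ER-alpha and UAS-driven beta-lactamase reporter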). As to conditions: HEK293 ER-alpha-UAS-bla, beta-lactamase FRET ratio, 18 h; activation: at 70.1 µM (top of the series).
Estrogen receptor (Homo sapiens), sequence (P03372 whole entry, looked up): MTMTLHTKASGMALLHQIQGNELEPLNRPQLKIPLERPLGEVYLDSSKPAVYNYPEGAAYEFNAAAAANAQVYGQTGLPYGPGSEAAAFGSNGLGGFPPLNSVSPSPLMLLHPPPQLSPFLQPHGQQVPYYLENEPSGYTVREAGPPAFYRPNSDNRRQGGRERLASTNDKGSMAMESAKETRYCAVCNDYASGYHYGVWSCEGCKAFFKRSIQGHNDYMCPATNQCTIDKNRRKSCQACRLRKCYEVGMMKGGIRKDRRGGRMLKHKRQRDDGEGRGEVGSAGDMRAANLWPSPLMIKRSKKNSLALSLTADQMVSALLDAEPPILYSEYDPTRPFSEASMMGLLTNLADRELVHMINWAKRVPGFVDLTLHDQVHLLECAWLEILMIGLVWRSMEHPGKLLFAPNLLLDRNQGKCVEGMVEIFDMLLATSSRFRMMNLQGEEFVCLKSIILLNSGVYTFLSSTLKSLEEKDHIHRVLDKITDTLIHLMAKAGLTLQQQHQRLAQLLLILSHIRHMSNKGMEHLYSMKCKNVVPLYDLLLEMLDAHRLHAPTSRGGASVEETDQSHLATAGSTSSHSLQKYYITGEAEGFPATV
Experiment [11] shares this target. As to the kind of experiment: qHTS assay to identify small molecule agonists of the estrogen receptor alpha (ER-alpha) signaling pathway using the BG1 cell line (AID 743079). Note: nearly all actives have a fitted effect of over 20% in size. Note: potency is the fitted concentration of half-maximal effect. As to conditions: BG1Luc4E2 cells, ERE-luciferase agonist, 22 h.
A short description of experiment [12]: qHTS assay to identify small molecule antagonists of the estrogen receptor alpha (ER-alpha) signaling pathway using the BG1 cell line (AID 743080; calls by dose curve;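 note: BG1 cells stimulated with 17beta-estradiol alongside compound; nearly all actives have a fitted effect of over 25% in size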). In a few lines:
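BG1Luc4E2, endogenous ER-alpha, 4xERE-luc; 5 d charcoal-stripped FBS, phenol red free; 24 h plating; cpd + 17beta-estradiol 21.5 h, 37 C/5% CO2; CellTiter-Fluor viability 30 min, then ONE-Glo luciferase 30 min RT.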

Experiment [13] can be described thus: qHTS assay to identify small molecule antagonists of the estrogen receptor alpha (ER-alpha) signaling pathway using the BG1 cell line - cell viability counter screen (AID 743081).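 Note: compound given together with 17beta-estradiol as the ER stimulus; nearly all actives have a fitted effect of over 45% in size.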 Note: potency is the fitted concentration of half-maximal effect.
Experiment [14] deals with Aromatase (Homo sapiens) (UniProt P11511). As to the kind of experiment: qHTS assay to identify aromatase inhibitors (AID 743083). Note: nearly all actives have a fitted effect of over 55% in size. Note: potency is the fitted concentration of half-maximal effect.
Aromatase (Homo sapiens), sequence (P11511 whole entry, looked up): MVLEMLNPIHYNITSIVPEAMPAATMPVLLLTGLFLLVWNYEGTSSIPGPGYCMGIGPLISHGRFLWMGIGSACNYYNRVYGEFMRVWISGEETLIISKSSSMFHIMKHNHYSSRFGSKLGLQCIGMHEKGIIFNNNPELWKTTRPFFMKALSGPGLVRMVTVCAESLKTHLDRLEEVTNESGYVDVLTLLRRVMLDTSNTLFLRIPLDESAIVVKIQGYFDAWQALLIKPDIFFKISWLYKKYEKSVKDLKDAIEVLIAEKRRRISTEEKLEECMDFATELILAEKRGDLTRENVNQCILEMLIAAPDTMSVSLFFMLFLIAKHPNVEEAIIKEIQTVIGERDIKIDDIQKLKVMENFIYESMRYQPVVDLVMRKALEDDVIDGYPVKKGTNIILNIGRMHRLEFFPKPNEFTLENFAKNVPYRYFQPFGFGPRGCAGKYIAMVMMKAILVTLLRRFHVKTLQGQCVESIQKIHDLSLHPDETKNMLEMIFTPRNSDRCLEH
For experiment [15], the system named is thyroid hormone receptor (rat, GH3 cells). In words: qHTS assay to identify small molecule agonists of the thyroid receptor (TR) signaling pathway (AID 743066; calls by dose curve).
Experiment [16] is described as follows: qHTS assay to identify small molecule antagonists of the thyroid receptor (TR) signaling pathway (AID 743065). Note: nearly all actives have a fitted effect of over 55% in size. Note: potency is the fitted concentration of half-maximal effect. In a few lines: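 Antagonism measured as loss of luciferase signal in GH3 cells stably carrying a TRE-luciferase reporter, co-treated with compound and T3 (1 nM final) for 23.5 h at 37 C. Viability was read in the same well by CellTiter-Fluor.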

Each structure is given as a SMILES string. “And” between values parts separate entries of the source, which are not always exact repeats. Equal entries are not always repeated. The source holds several records for some structures; these can differ, active in one and inactive in another. The source made the active and inactive calls. Unless noted, calls come from the whole dose curve; as a rule, active = well fitted curve in the direction sought with a large enough effect in the repeat runs; inconclusive = weak or mixed curves; inactive = no such curve, though single readings can be large; an effect the other way counts as inactive or inconclusive.
% is set by controls: 0 for no effect and ±100 for the full control effect.

Take `Cc1cccc(CN2CCN(C(c3ccccc3)c3ccc(Cl)cc3)CC2)c1` (centres undefined): the Potency entry in experiment [1], in [5], in [6], in experiment [8], in experiment [9] and in experiment [10] was “inactive” throughout. Moreover, the Potency result in [12], in experiment [13] and in [14] was “inactive” throughout. Moreover, the Potency in experiment [2] is 9.02 µM (active); in [3] it was 5.07 µM (active); in [4] it was 9.02 µM (active); in experiment [7] it was 12.7 µM (active). In experiment [11] (at 32.5 µM (top of the series)), the activation was -3.05% (inactive).

Turning to `Nc1c(Cl)cc(Cl)cc1Cl`, the Potency entry in experiment [1], in experiment [2], in experiment [3], in experiment [4], in experiment [5] and in experiment [6] was “inactive” throughout. Moreover, the Potency result in [15], in experiment [9], in [13] and in [14] was “inactive” in each case.

As to `O=C(O)c1cc(O)c2c(c1)C(=O)c1cccc(O)c1C2=O`, the Potency entry in experiment [1], in experiment [2], in experiment [3], in experiment [4], in experiment [5] and in experiment [6] was “inactive” each time. Besides, the Potency entry in [7], in experiment [15], in experiment [8], in [9], in experiment [10] and in [12] was “inactive” throughout. In addition, in experiment [14], the Potency entry was “inactive”. The Potency in experiment [11] is 39.7 µM (active).

In the case of `O=C1Cc2cc(CCN3CCN(c4nsc5ccccc45)CC3)c(Cl)cc2N1`, the Potency result in experiment [1], in experiment [5], in experiment [6], in [9], in experiment [10] and in [12] was “inactive” each time. The Potency result in experiment [13] and in experiment [14] was “inactive” throughout. The Potency in experiment [2] is 21.1 µM (active) and 10.6 µM (active); in experiment [3], 33.5 µM (active) and 26.6 µM (active); in experiment [4] it was 18.8 µM (active) and 9.44 µM (active); in experiment [7], “inactive and 16.8 µM (active)”. For the same molecule, the activation in experiment [11] (at 70.3 µM (top of the series)) was 1.77% (inactive) and -23.7% (inactive).

`Clc1ccccc1C(c1ccccc1)(c1ccccc1)n1ccnc1`: the Potency result in experiment [1], in [6], in experiment [15], in experiment [10] and in [13] was “inactive” in each case. Also, the Potency in experiment [2] is 5.07 µM (active) and 5.45 µM (active); in [3] it was 10.1 µM (active) and 15.4 µM (active); in experiment [4], 8.04 µM (active) and 3.44 µM (active); in experiment [5] it was 54.9 µM (active); in [7] it was 8.04 µM (active) and 21.7 µM (active); in [8], 6.44 µM [inconclusive] (active) and 15.5 µM [inconclusive] (active). For the same molecule, the Potency result in experiment [9] was “inactive and 54.9 µM (active)”; in [14], 4.52 µM (active) and 6.86 µM (active). Besides, in experiment [11] (at 32.5 µM (top of the series)), the activation was -14.7% (inactive).

In the case of `CC(C)c1ccc2c(c1)CC[C@H]1[C@](C)(CN)CCC[C@]21C`, the Potency was 38.9 µM (active) in [1]; 5.45 µM (active) in experiment [2]; 6.11 µM (active) in [3]; 5.45 µM (active) in experiment [4]; 21.9 µM (active) in experiment [5]; 24.3 µM (active) in experiment [6]. The Potency in [7] was 10.9 µM (active); in [16], 12.2 µM (active); in [9], 49 µM (active); in experiment [14] it was 19.3 µM (active).

On to `Cc1ccc(-n2nc(C(C)(C)C)cc2NC(=O)Nc2ccc(OCCN3CCOCC3)c3ccccc23)cc1`, for which the Potency result in experiment [1], in [5], in experiment [6], in [7], in experiment [15] and in [9] was “inactive” each time. The Potency result in experiment [10], in experiment [12], in experiment [13] and in experiment [14] was “inactive” throughout. Moreover, the Potency in [2] was 18.8 µM (active); in experiment [3], 26.6 µM (active); in experiment [4], 26.6 µM (active); in experiment [8] it was 13.4 µM [inconclusive] (active).

Take `CCCCCCCCCCCC[N+](C)(C)CCCCCCCCCCCC`: the Potency in [1] was 24.5 µM (active); in experiment [2], 4.33 µM (active); in experiment [3], 3.86 µM (active); in experiment [4], 4.33 µM (active); in [5], 19.5 µM (active); in [6], 27.3 µM (active). For the same molecule, the Potency is 24.3 µM (active) in experiment [7]; 17.2 µM (active) in experiment [16]; 24.5 µM (active) in experiment [9]; 68.6 µM (active) in experiment [13]; 17.2 µM (active) in [14]. Besides, the Potency result in experiment [15] and in experiment [8] was “inactive” throughout.

For `Cc1cc(N)c(S(=O)(=O)O)cc1Cl`, the Potency entry in experiment [1], in experiment [2], in experiment [3], in [4], in experiment [5] and in [6] was “inactive” each time. In addition, the Potency result in experiment [15], in [9], in experiment [13] and in experiment [14] was “inactive” each time.

For `CCCCCCCCOc1ccccc1C(=O)Nc1ccc(C(=O)OCC[N+](C)(CC)CC)cc1`, the Potency in experiment [1] was 23.9 µM (active); in experiment [2], 11.9 µM (active); in experiment [3], 23.7 µM (active); in experiment [4], 26.6 µM (active); in experiment [7], 26.6 µM (active); in [16], 26.6 µM (active). Further, the Potency entry in [5], in [6], in experiment [9], in experiment [10], in experiment [12] and in experiment [13] was “inactive” each time. Besides, the Potency result in experiment [14] was “inactive”. Further, in experiment [11] (at 70.3 µM (top of the series)), the activation is -29.5% (inactive).

On to `CO[Si](CCCNc1ccccc1)(OC)OC`, for which the Potency entry in experiment [1], in experiment [5], in [6], in experiment [7], in experiment [16] and in experiment [15] was “inactive” throughout. For the same molecule, the Potency entry in experiment [9], in experiment [13] and in [14] was “inactive” throughout. Besides, the values for the Potency in experiment [2], in experiment [3] and in [4] were 12.2 µM (active), 15.4 µM (active) and 8.63 µM (active), respectively.

In the case of `CCN(C(=O)c1cc(C)cc(OC[C@H](C)Nc2ccncc2)c1)C(C)C`, the Potency result in experiment [1], in experiment [5], in experiment [6], in experiment [15], in [9] and in [13] was “inactive” in each case. The Potency result in experiment [14] is “inactive”. Further, the Potency in experiment [2] was 19.1 µM (active); in experiment [3], 19.1 µM (active); in experiment [4] it was 17 µM (active).

With `OC1(c2ccc(Cl)c(C(F)(F)F)c2)CCN(CCCC(c2ccc(F)cc2)c2ccc(F)cc2)CC1`, the Potency is 15.1 µM (active) in experiment [1]; 4.22 µM (active) in experiment [2]; 7.5 µM (active) in experiment [3]; 5.96 µM (active) in [4]; 19 µM (active) in experiment [5]; 5.96 µM (active) in [7]. Further, the Potency was 5.96 µM (active) in experiment [16], 26.8 µM (active) in experiment [9] and 7.5 µM (active) in experiment [14]. The Potency result in experiment [6] and in experiment [13] was “inactive” throughout.
